These results are taken from PubChem BioAssay (NCATS).

The structures appear in SMILES notation. Active and inactive are the calls of the source. Calls follow the shape of the dose curve; as a rule, active = well fitted activation curve with a large enough effect; inconclusive = small, poorly fitted or top-dose-only effect; inactive = flat fitted curve, though single readings scatter.
Potency is read from the fitted curve at half-maximal effect.

Peroxisome proliferator-activated receptor alpha (Homo sapiens), sequence (Q07869 whole entry, looked up, the tested form may be a part): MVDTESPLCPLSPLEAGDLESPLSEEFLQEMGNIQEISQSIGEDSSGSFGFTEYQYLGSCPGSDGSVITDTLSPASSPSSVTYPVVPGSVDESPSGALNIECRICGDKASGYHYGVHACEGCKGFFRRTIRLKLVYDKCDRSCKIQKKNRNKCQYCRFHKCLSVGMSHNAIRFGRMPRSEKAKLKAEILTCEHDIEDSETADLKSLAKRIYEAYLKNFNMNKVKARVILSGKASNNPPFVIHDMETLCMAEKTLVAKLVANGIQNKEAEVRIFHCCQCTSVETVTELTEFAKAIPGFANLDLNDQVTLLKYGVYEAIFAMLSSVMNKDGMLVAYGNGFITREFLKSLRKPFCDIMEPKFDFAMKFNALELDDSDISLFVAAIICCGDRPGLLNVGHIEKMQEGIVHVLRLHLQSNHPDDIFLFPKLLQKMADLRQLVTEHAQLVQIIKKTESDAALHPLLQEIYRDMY

This experiment concerns the target Peroxisome proliferator-activated receptor alpha (Homo sapiens) (UniProt Q07869). Kind of experiment: qHTS assay for small molecule agonists of the peroxisome proliferator-activated receptor alpha (PPARalpha) signaling pathway (AID 651778). As to max response: % of control where 0% means no effect. To be noted: PathHunter PPARalpha complementation, chemiluminescence, 6 h; max response: active compounds read high. The gist of the method: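 Enzyme-fragment complementation assay in which ligand-bound PPARalpha translocates and forms an active enzyme that generates chemiluminescence. Cells were plated overnight, exposed to compound for 6 hr at 37 C, and then given detection reagent for 60 min at room temperature.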
Background: qHTS replaces the single test concentration by a dilution series.
In the case of `OC[C@@H](O)[C@@H](O)[C@H](O)[C@@H](O)CO`, the max response is -1.39% (inactive).

As to `O=C1c2cccc(O)c2C(=O)c2c(O)cc(CO)cc21`, the max response was -2.01% (inactive). For `C[C@]12CC[C@@H]3c4ccc(O)cc4CC[C@H]3[C@H]1CC[C@H]2O`, the max response was -1.17% (inactive). Regarding `Cc1cc(O)c2c(c1)C(=O)c1cccc(O)c1C2=O`, the max response was -1.41% (inactive). Turning to `CC(C=CC1=C(C)CCCC1(C)C)=CC=CC(C)=CC(=O)Nc1ccc(O)cc1`, the Potency is 8.91 µM (active).
